About 79,000 compounds went through this panel and 15% of them were active in at least one assay; those are over-represented in the sample as a whole. Values without a mark were called inactive. Activity calls are given as the source filed them. Rule as the data show it: active = growth inhibition above about 70%; inactive = the rest.

The values below come from PubChem BioAssay (NCI).

A short description of assay [1]: NCI Yeast Anticancer Drug Screen. Data for the rad50 strain (AID 155).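 Also: 0% = growth of vehicle-only cultures of the same strain.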 To be noted: S. cerevisiae rad50 strain growth inhibition, active compounds read high. An outline of the steps: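 Readout: growth inhibition relative to vehicle-treated cultures. Compound exposure was carried out in a genetically defined yeast strain deficient in DNA damage repair.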
Assay [2] in a line: NCI Yeast Anticancer Drug Screen. Data for the mec2-1 strain (AID 157). To be noted: S. cerevisiae mec2-1 strain, active compounds read high. An outline of the steps: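 Mutant yeast (mec2-1) grown with compound; growth inhibition relative to vehicle control reported.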
The nature of assay [3]: NCI Yeast Anticancer Drug Screen. Data for the sgs1 mgt1 strain (AID 161).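 Also: 0% = growth of cultures given vehicle only.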 Particulars: S. cerevisiae sgs1 mgt1 strain, active compounds read high. An outline of the steps:
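Compounds are added to genetically altered yeast, and growth is compared with cultures given vehicle alone to give percent inhibition.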

Assay [4] is described as follows: NCI Yeast Anticancer Drug Screen. Data for the cln2 rad14 strain (AID 165).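 Also: 0% = growth equal to vehicle treated cultures.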 To be noted: S. cerevisiae cln2 rad14 strain, active compounds read high. The gist of the method: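 Readout is yeast growth inhibition versus vehicle-treated controls, using a strain with cln2 and rad14 alterations exposed to compound.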
Assay [5] is described as follows: NCI Yeast Anticancer Drug Screen. Data for the bub3 strain (AID 167). To be noted: S. cerevisiae bub3 mutant strain, active compounds read high. The gist of the method: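 Readout: yeast growth inhibition, expressed relative to vehicle-only wells. The test organism is a mutant strain from a panel with lesions in DNA repair or checkpoint genes.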
Assay [6] is described as follows: NCI Yeast Anticancer Drug Screen. Data for the mlh1 rad18 strain (AID 175). To be noted: S. cerevisiae mlh1 rad18 strain growth inhibition, active compounds read high. An outline of the steps:
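Genetically defined yeast (DNA repair-deficient) exposed to compounds; growth inhibition determined relative to vehicle.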

[7] abbreviates: at 5.0 µM (retest, dose inferred, filed as 0.5).
Where [8] appears, read: at 50.0 µM (retest, dose inferred, filed as 5.0).

Turning to `Cc1c2ccccc2c(C)c2c1ccc1ccccc12`, the growth inhibition was 73% (active) in assay [1] (setting [7]); 91% (active) in assay [1] (setting [8]); 96.8% (active) in assay [1] (at 50.0 µM); 93% (active) in assay [2] (setting [7]); 91% (active) in assay [2] (setting [8]); 97.5% (active) in assay [2] (at 50.0 µM). For the same molecule, the growth inhibition in assay [3] (setting [7]) was 93% (active); in assay [3] (setting [8]), 94% (active); in assay [3] (at 50.0 µM), 97.7% (active); in assay [4] (setting [7]), 60%; in assay [4] (setting [8]), 91% (active); in assay [4] (at 50.0 µM), 83.4% (active). The growth inhibition is 81% (active) in assay [5] (setting [7]); 93% (active) in assay [5] (setting [8]); 94.3% (active) in assay [5] (at 50.0 µM); 93% (active) in assay [6] (setting [7]); 91% (active) in assay [6] (setting [8]); 98.1% (active) in assay [6] (at 50.0 µM).
Turning to `O=[N+]([O-])c1cc2cccnc2c2ncccc12`, the growth inhibition in assay [1] (setting [7]) was -8%; in assay [1] (setting [8]), -15%; in assay [1] (at 50.0 µM), 63%; in assay [2] (setting [7]), -43%; in assay [2] (setting [8]), -18%; in assay [2] (at 50.0 µM), 41.1%. Further, the growth inhibition was -5% in assay [3] (setting [7]); 20% in assay [3] (setting [8]); 81.2% (active) in assay [3] (at 50.0 µM); -8% in assay [4] (setting [7]); 21% in assay [4] (setting [8]); 62.2% in assay [4] (at 50.0 µM). Moreover, the growth inhibition in assay [5] (setting [7]) is -21%; in assay [5] (setting [8]), -86%; in assay [5] (at 50.0 µM) it was 34.4%; in assay [6] (setting [7]), 4%; in assay [6] (setting [8]), 22%; in assay [6] (at 50.0 µM) it was 76.2% (active).
Turning to `COC(=O)c1ccc(OC)cc1`, the growth inhibition is 2% in assay [1] (setting [7]); -1% in assay [1] (setting [8]); 49.9% in assay [1] (at 50.0 µM); 3% in assay [2] (setting [7]); -3% in assay [2] (setting [8]); 3.4% in assay [2] (at 50.0 µM). Further, the growth inhibition in assay [3] (setting [7]) is -1%; in assay [3] (setting [8]), -4%; in assay [3] (at 50.0 µM), 49.8%; in assay [4] (setting [7]) it was -1%; in assay [4] (setting [8]) it was -7%; in assay [4] (at 50.0 µM) it was 20.7%. The growth inhibition in assay [5] (setting [7]) is 3%; in assay [5] (setting [8]), 2%; in assay [5] (at 50.0 µM) it was 69.1%; in assay [6] (setting [7]), 3%; in assay [6] (setting [8]) it was -3%; in assay [6] (at 50.0 µM), 16.2%.
On to `CC12CC(Br)(Br)C(=O)C3C1CCCC32`, for which the growth inhibition in assay [1] (setting [7]) was 51%; in assay [1] (setting [8]) it was 31%; in assay [1] (at 50.0 µM), 48.9%; in assay [2] (setting [7]) it was 48%; in assay [2] (setting [8]), 60%; in assay [2] (at 50.0 µM) it was 41%. Moreover, the growth inhibition in assay [3] (setting [7]) is 37%; in assay [3] (setting [8]), -38%; in assay [3] (at 50.0 µM), 86.8% (active); in assay [4] (setting [7]), 49%; in assay [4] (setting [8]) it was 35%; in assay [4] (at 50.0 µM), 75.7% (active). Further, the growth inhibition in assay [5] (setting [7]) is 74% (active); in assay [5] (setting [8]) it was 59%; in assay [5] (at 50.0 µM), 87% (active); in assay [6] (setting [7]), 74% (active); in assay [6] (setting [8]) it was 79% (active); in assay [6] (at 50.0 µM), 87% (active).
With `Cc1occc1C(=S)Nc1ccc(Cl)c(C(=O)OCC2CC2)c1`, the growth inhibition in assay [1] (setting [7]) was -14%; in assay [1] (setting [8]), -3%; in assay [1] (at 50.0 µM), 84.8% (active); in assay [2] (setting [7]), -21%; in assay [2] (setting [8]) it was 5%; in assay [2] (at 50.0 µM), 86% (active). In addition, the growth inhibition was -15% in assay [3] (setting [7]); -3% in assay [3] (setting [8]); 81.4% (active) in assay [3] (at 50.0 µM); 2% in assay [4] (setting [7]); 62% in assay [4] (setting [8]); 82.5% (active) in assay [4] (at 50.0 µM). Further, the growth inhibition in assay [5] (setting [7]) is -3%; in assay [5] (setting [8]) it was 17%; in assay [5] (at 50.0 µM), 80.2% (active); in assay [6] (setting [7]), -2%; in assay [6] (setting [8]), 8%; in assay [6] (at 50.0 µM), 16.2%.
Take `O=C1CSC(c2cccc([N+](=O)[O-])c2)N1c1ccc(-c2ccc(-n3c(-c4ccccc4)nc4ccccc4c3=O)cc2)cc1` (configuration not stated): the growth inhibition is -12% in assay [1] (setting [7]); 72% (active) in assay [1] (setting [8]); 25.1% in assay [1] (at 50.0 µM); -2% in assay [2] (setting [7]); 36% in assay [2] (setting [8]); 59.5% in assay [2] (at 50.0 µM). For the same molecule, the growth inhibition was 2% in assay [3] (setting [7]); 78% (active) in assay [3] (setting [8]); -29.4% in assay [3] (at 50.0 µM); 26% in assay [4] (setting [7]); 48% in assay [4] (setting [8]); 34% in assay [4] (at 50.0 µM). Further, the growth inhibition in assay [5] (setting [7]) was -12%; in assay [5] (setting [8]), 91% (active); in assay [5] (at 50.0 µM), 87.8% (active); in assay [6] (setting [7]) it was 9%; in assay [6] (setting [8]), 90% (active); in assay [6] (at 50.0 µM) it was 83.2% (active).
Regarding `COc1cccc2c1C(=O)c1c(O)c(COC3CC(N)C(O)C(C)O3)cc(O)c1C2=O` (configuration not stated), the growth inhibition is 14% in assay [1] (setting [7]); 89% (active) in assay [1] (setting [8]); 96.7% (active) in assay [1] (at 50.0 µM); 14% in assay [2] (setting [7]); 96% (active) in assay [2] (setting [8]); 73% (active) in assay [2] (at 50.0 µM). In addition, the growth inhibition was 13% in assay [3] (setting [7]); 80% (active) in assay [3] (setting [8]); 99.3% (active) in assay [3] (at 50.0 µM); 3% in assay [4] (setting [7]); 42% in assay [4] (setting [8]); 50.6% in assay [4] (at 50.0 µM). Further, the growth inhibition was 7% in assay [5] (setting [7]); 40% in assay [5] (setting [8]); 98% (active) in assay [5] (at 50.0 µM); 12% in assay [6] (setting [7]); 53% in assay [6] (setting [8]); 98.3% (active) in assay [6] (at 50.0 µM).
With `COC1CCC(O)C(CO)O1` (configuration not stated), the growth inhibition is 100% (active) in assay [1] (setting [7]); 99% (active) in assay [1] (setting [8]); 99.5% (active) in assay [1] (at 50.0 µM); 100% (active) in assay [2] (setting [7]); 99% (active) in assay [2] (setting [8]); 99.6% (active) in assay [2] (at 50.0 µM). The growth inhibition in assay [3] (setting [7]) is 100% (active); in assay [3] (setting [8]), 99% (active); in assay [3] (at 50.0 µM), 99.7% (active); in assay [4] (setting [7]), 100% (active); in assay [4] (setting [8]), 99% (active); in assay [4] (at 50.0 µM), 99.6% (active). For the same molecule, the growth inhibition was 99% (active) in assay [5] (setting [7]); 99% (active) in assay [5] (setting [8]); 99.5% (active) in assay [5] (at 50.0 µM); 99% (active) in assay [6] (setting [7]); 99% (active) in assay [6] (setting [8]); 99.5% (active) in assay [6] (at 50.0 µM).
With `CC12CCCC1C1CC=C3CC(OC=O)CCC3(C)C1CC2` (configuration not stated), the growth inhibition in assay [1] (setting [7]) is 1%; in assay [1] (setting [8]), 4%; in assay [1] (at 50.0 µM), 13.4%; in assay [2] (setting [7]) it was 10%; in assay [2] (setting [8]), 3%; in assay [2] (at 50.0 µM), 1.5%. Moreover, the growth inhibition in assay [3] (setting [7]) is 0%; in assay [3] (setting [8]), 25%; in assay [3] (at 50.0 µM), 40.9%; in assay [4] (setting [7]), -37%; in assay [4] (setting [8]), -5%; in assay [4] (at 50.0 µM) it was 38.8%. In addition, the growth inhibition in assay [5] (setting [7]) was -8%; in assay [5] (setting [8]), 44%; in assay [5] (at 50.0 µM), -13.4%; in assay [6] (setting [7]) it was -1%; in assay [6] (setting [8]), -2%; in assay [6] (at 50.0 µM) it was -12.3%.
